# According to the supplement of paper PMC8728848:
# Only a selection was taken, and the strongest signals are over-represented in it overall.
# Legend:
# Experiment in all cases: glycan array binding signal (z-score within array); higher = stronger binding
# Details in all cases: glycan notation: IUPAC condensed, linker removed
# [1] = molecular target: Fuc(a1-2)Gal(b1-3)GalNAc(b1-3)Gal
# Procedure, shortened: (§1)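 Glycan array data came from 3228 arrays in the Consortium for Functional Glycomics database, and only arrays with an available protein sequence were kept. Glycan names were put into IUPAC-condensed notation, and columns mapping to the same glycan were averaged. The binding signal is a within-array Z-score, averaged across arrays of one protein sequence run at different concentrations or buffers and across linkers. A negative Z-score can be read as non-binding.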
# [2] = molecular target: Fuc(a1-2)Gal(b1-3)GlcNAc(b1-2)Man(a1-3)[Fuc(a1-2)Gal(b1-3)GlcNAc(b1-2)Man(a1-6)]Man(b1-4)GlcNAc(b1-4)[Fuc(a1-6)]GlcNAc
# Procedure, shortened: as §1
# [3] = molecular target: Fuc(a1-2)Gal(b1-4)[Fuc(a1-3)]GlcNAc(b1-3)[Neu5Ac(a2-6)Gal(b1-4)GlcNAc(b1-6)]Gal(b1-4)Glc
# Procedure, shortened: as §1
# [4] = molecular target: Fuc(a1-2)Gal6S(b1-4)Glc6S
# Procedure, shortened: as §1
# [5] = molecular target: Fuc(a1-2)[Gal(a1-3)]Gal(b1-3)GlcNAc(b1-2)Man(a1-3)[Fuc(a1-2)[Gal(a1-3)]Gal(b1-3)GlcNAc(b1-2)Man(a1-6)]Man(b1-4)GlcNAc(b1-4)GlcNAc
# Procedure, shortened: as §1
# [6] = molecular target: Fuc(a1-2)[Gal(a1-3)]Gal(b1-3)GlcNAc(b1-2)Man(a1-3)[Fuc(a1-2)[Gal(a1-3)]Gal(b1-3)GlcNAc(b1-2)Man(a1-6)]Man(b1-4)GlcNAc(b1-4)[Fuc(a1-6)]GlcNAc
# Procedure, shortened: as §1
# [7] = molecular target: Fuc(a1-2)[Gal(a1-3)]Gal(b1-4)[Fuc(a1-3)]GlcNAc(b1-3)GalNAc
# Procedure, shortened: as §1
# [8] = molecular target: Fuc(a1-2)[GalNAc(a1-3)]Gal(b1-4)Glc
# Procedure, shortened: as §1
# [9] = molecular target: Fuc(a1-3)[Gal(b1-4)]GlcNAc
# Procedure, shortened: as §1
# [10] = molecular target: Fuc(a1-3)[GalNAc(b1-4)]GlcNAc6S
# Procedure, shortened: as §1
# [11] = molecular target: Fuc(b1-3)GlcNAc
# Procedure, shortened: as §1
# [12] = molecular target: Gal(a1-3)Gal(b1-4)GlcNAc(b1-3)GalNAc
# Procedure, shortened: as §1
# [13] = molecular target: Gal(a1-3)Gal(b1-4)[Fuc(a1-3)]GlcNAc(b1-2)Man(a1-3)[Gal(a1-3)Gal(b1-4)[Fuc(a1-3)]GlcNAc(b1-2)Man(a1-6)]Man(b1-4)GlcNAc(b1-4)GlcNAc
# Procedure, shortened: as §1
# [14] = molecular target: Gal(a1-4)Gal(b1-3)GlcNAc(b1-2)Man(a1-3)[Gal(a1-4)Gal(b1-3)GlcNAc(b1-2)Man(a1-6)]Man(b1-4)GlcNAc(b1-4)GlcNAc
# Procedure, shortened: as §1
# [15] = molecular target: Gal(a1-4)Gal(b1-4)GlcNAc(b1-3)Gal(b1-4)Glc
# Procedure, shortened: as §1
# [16] = molecular target: Gal(b1-3)Gal(b1-4)GlcNAc
# Procedure, shortened: as §1
# [17] = molecular target: Gal(b1-3)GalNAc(b1-3)Gal
# Procedure, shortened: as §1
# [18] = molecular target: Gal(b1-3)GalNAc(b1-4)Gal(b1-4)Glc
# Procedure, shortened: as §1
# [19] = molecular target: Gal(b1-3)GlcNAc(b1-2)Man
# Procedure, shortened: as §1
# [20] = molecular target: Gal(b1-3)GlcNAc(b1-3)Gal(b1-4)GlcNAc(b1-2)[Gal(b1-3)GlcNAc(b1-3)Gal(b1-4)GlcNAc(b1-6)]Man(a1-6)[Gal(b1-3)GlcNAc(b1-3)Gal(b1-4)GlcNAc(b1-2)Man(a1-3)]Man(b1-4)GlcNAc(b1-4)[Fuc(a1-6)]GlcNAc
# Procedure, shortened: as §1
# [21] = molecular target: Gal(b1-3)GlcNAc(b1-3)GalNAc
# Procedure, shortened: as §1
# [22] = molecular target: Gal(b1-3)[Neu5Ac(b2-6)]GalNAc
# Procedure, shortened: as §1
# [23] = molecular target: Gal(b1-4)GalNAc(b1-3)[Fuc(a1-2)]Gal(b1-4)GlcNAc
# Procedure, shortened: as §1
# [24] = molecular target: Gal(b1-4)Glc6S
# Procedure, shortened: as §1
# [25] = molecular target: Gal(b1-4)GlcNAc(b1-2)[Gal(b1-4)GlcNAc(b1-4)]Man(a1-3)[Gal(b1-4)GlcNAc(b1-2)[Gal(b1-4)GlcNAc(b1-6)]Man(a1-6)]Man(b1-4)GlcNAc(b1-4)GlcNAc
# Procedure, shortened: as §1
# [26] = molecular target: Gal(b1-4)GlcNAc(b1-3)Gal(b1-4)GlcNAc(b1-2)Man(a1-3)[Gal(b1-4)GlcNAc(b1-3)Gal(b1-4)GlcNAc(b1-2)Man(a1-6)]Man(b1-4)GlcNAc(b1-4)[Fuc(a1-6)]GlcNAc
# Procedure, shortened: as §1
# [27] = molecular target: Gal(b1-4)GlcNAc(b1-3)Gal(b1-4)GlcNAc(b1-3)Gal(b1-4)GlcNAc(b1-3)Gal(b1-4)GlcNAc(b1-3)Gal(b1-4)GlcNAc(b1-2)[Gal(b1-4)GlcNAc(b1-3)Gal(b1-4)GlcNAc(b1-3)Gal(b1-4)GlcNAc(b1-3)Gal(b1-4)GlcNAc(b1-3)Gal(b1-4)GlcNAc(b1-6)]Man(a1-6)[Gal(b1-4)GlcNAc(b1-3)Gal(b1-4)GlcNAc(b1-3)Gal(b1-4)GlcNAc(b1-3)Gal(b1-4)GlcNAc(b1-3)Gal(b1-4)GlcNAc(b1-2)Man(a1-3)]Man(b1-4)GlcNAc(b1-4)[Fuc(a1-6)]GlcNAc
# Procedure, shortened: as §1
# [28] = molecular target: Gal(b1-4)GlcNAc(b1-3)[Fuc(a1-3)GlcNAc(b1-6)]Gal(b1-4)Glc
# Procedure, shortened: as §1
# [29] = molecular target: Gal(b1-4)GlcNAc(b1-6)Gal(b1-4)GlcNAc
# Procedure, shortened: as §1
# [30] = molecular target: Gal3S(b1-4)Glc
# Procedure, shortened: as §1
binder,measurement,setting,value
FimA-N3 (Actinomyces oris) (protein) MHHHHHHSSGVDLGTENLYFQSNAGLQGAQFQLYKAKNAYANTCSNEKEGAPIAINGQTTLTTDAQGAIDIKGLFISDSIDGADRDNQVNAMERCYVLVETKAPAGYVLPAGNGAATPVKVKAGEETTDN,glycan array binding signal (z-score),[1],5.62
same,glycan array binding signal (z-score),[2],-0.196
same,glycan array binding signal (z-score),[3],-0.472
same,glycan array binding signal (z-score),[4],0.307
same,glycan array binding signal (z-score),[5],-0.378
same,glycan array binding signal (z-score),[6],-0.364
same,glycan array binding signal (z-score),[7],0.505
same,glycan array binding signal (z-score),[8],-0.493
same,glycan array binding signal (z-score),[9],-0.369
same,glycan array binding signal (z-score),[10],4.08
same,glycan array binding signal (z-score),[11],-0.128
same,glycan array binding signal (z-score),[12],0.243
same,glycan array binding signal (z-score),[13],-0.667
same,glycan array binding signal (z-score),[14],-0.264
same,glycan array binding signal (z-score),[15],-0.388
same,glycan array binding signal (z-score),[16],0.999
same,glycan array binding signal (z-score),[17],-0.367
same,glycan array binding signal (z-score),[18],3.23
same,glycan array binding signal (z-score),[19],-0.37
same,glycan array binding signal (z-score),[20],2.94
same,glycan array binding signal (z-score),[21],-0.259
same,glycan array binding signal (z-score),[22],-0.563
same,glycan array binding signal (z-score),[23],-0.587
same,glycan array binding signal (z-score),[24],-0.058
same,glycan array binding signal (z-score),[25],-0.618
same,glycan array binding signal (z-score),[26],-0.021
same,glycan array binding signal (z-score),[27],4.26
same,glycan array binding signal (z-score),[28],-0.038
same,glycan array binding signal (z-score),[29],-0.237
same,glycan array binding signal (z-score),[30],0.681
